The values below come from article PMC5540273 (PLoS ONE, 2017).

The structures appear in SMILES notation.

Settings in all cases: concentration: 1 μM, replicates: in singlicate; n = 1
The test system of assay [1] is TESK1.
Assay [2] relates to TGFBR1.
The subject of assay [3] is TGFBR2.
The subject of assay [4] is TIE1.
Assay [5] deals with T1, TIE2.
T1 construct: gene TEK

Assay [6] relates to TLK1.
Assay [7] has as its system TLK2.
The test system of assay [8] is TNIK.
For assay [9], the system named is TNK1.
For assay [10], the system named is TNK2.
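Also: KINOMEscan kinase panel screen.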

Consider `CCc1ccc(-c2ccc3c(c2)-c2c(cnn2C)S(=O)(=O)N3C)cc1`, for which the “%Inh” value in assay [1] is 3%; in [2] it was 0%; in assay [3], 2%; in assay [4], 33%; in assay [5] it was 0%; in assay [6], 0%. Further, the “%Inh” value was 0% in assay [7], 8% in assay [8], 0% in assay [9] and 0% in [10].
For `O=c1[nH]cc(-c2ccc(N3CCOCC3)cc2)c2sc(-c3cn[nH]c3)cc12` [GSK2276055], the “%Inh” value is on record as 55% in assay [1]; 0% in assay [2]; 0% in [3]; 0% in [4]; 0% in assay [5]; 25% in assay [6]. Further, the “%Inh” value in assay [7] came out at 19%; in [8], 10%; in [9] it was 0%; in assay [10] it was 0%.
Consider `Nc1ncnc2c1nc(-c1ccccc1)n2-c1ccccc1` [SKF-97293], for which the “%Inh” value is reported as 19% in assay [1]; 9% in assay [2]; 4% in [3]; 9% in assay [4]; 11% in assay [5]; 0% in [6]. The “%Inh” value in [7] worked out at 19%; in assay [8], 0%; in assay [9], 8%; in assay [10], 0%.
Take `O=C(Nc1cccc(-c2nn3ncccc3c2-c2ccnc(Nc3ccccc3)n2)c1)c1c(F)cccc1F` [GSK198271]: the “%Inh” value in assay [1] was 24%; in [2], 0%; in [3], 0%; in [4] it was 45%; in [5], 25%; in [6], 22%. In addition, the “%Inh” value in [7] is 0%; in [8] it was 32%; in [9], 97.4%; in assay [10], 51%.
For the compound `NCCCC(NC(=O)c1cc(Br)c(-c2ccnc3[nH]ccc23)s1)c1ccccc1.O=C(O)C(F)(F)F.O=C(O)C(F)(F)F` (stereo not shown) [GSK1287544], the “%Inh” value in [1] was 16%; in assay [2], 0%; in [3], 0%; in [4], 73%; in [5], 15%; in assay [6] it was 0%. The “%Inh” value in [7] turned out to be 0%; in [8], 3%; in assay [9], 0%; in assay [10], 0%.
For `COC(=O)Nc1nc2cc(Oc3ccc(NC(=O)Nc4cc(C(F)(F)F)ccc4F)cn3)ccc2[nH]1.Cl.Cl` [GW681170], the “%Inh” value in assay [1] is reported as 10%; in assay [2], 0%; in assay [3], 0%; in assay [4], 93.1%; in assay [5], 98.6%; in assay [6], 11%. Further, the “%Inh” value in assay [7], in assay [8], in [9] and in assay [10] was 0% each time.
In the case of `COc1cccc(C2=C(Nc3ccc(Cl)c(C(=O)O)c3)C(=O)NC2=O)c1` [SB-390769], the “%Inh” value came to 20% in assay [1]; 0% in [2]; 6% in assay [3]; 25% in assay [4]; 17% in [5]; 5% in assay [6]. The “%Inh” value in assay [7] worked out at 0%; in [8], 0%; in [9], 0%; in assay [10] it was 17%.
Regarding `O=C(Nc1cccc(Oc2ccc3nc(NC(=O)C4CC4)cn3n2)c1)c1ccccc1C(F)(F)F`, the “%Inh” value in assay [1] was 17%; in [2] it was 9%; in assay [3], 0%; in [4], 16%; in assay [5], 14%; in assay [6], 0%. The “%Inh” value in [7] is reported as 3%; in [8], 9%; in assay [9], 55%; in [10], 4%.
Turning to `Cl.NC(=O)c1cccc(Nc2nccc(Nc3ccc(Oc4c(Cl)cccc4Cl)c(Cl)c3)n2)c1` [GW659009], the “%Inh” value in assay [1] was determined as 0%; in assay [2], 0%; in assay [3], 29%; in [4], 33%; in assay [5], 0%; in assay [6], 0%. Besides, the “%Inh” value in [7] is 0%; in assay [8] it was 0%; in [9], 36%; in assay [10] it was 0%.
`O=C(Nc1n[nH]c2nc(-c3ccc(O)cc3)ccc12)C1CC1` [SB-710363]: the “%Inh” value in [1] worked out at 0%; in [2] it was 0%; in [3], 0%; in [4], 0%; in assay [5], 11%; in [6], 18%. In addition, the “%Inh” value in assay [7] amounted to 0%; in assay [8], 95.1%; in assay [9] it was 0%; in [10] it was 0%.
Consider `FC(F)(F)c1ccc(/C=C/c2cncnc2Nc2ccc3[nH]c(Cc4ccccc4)nc3c2)cc1` [GW709199], for which the “%Inh” value in [1] stood at 2%; in [2], 28%; in assay [3], 0%; in assay [4], 0%; in assay [5], 15%; in [6] it was 0%. Also, the “%Inh” value in [7], in assay [8], in assay [9] and in [10] was 0% in each case.
As to `COc1cc(Nc2nccc(N3CCC(NC(=O)Nc4cccc(C(C)=O)c4)C3)n2)cc(OC)c1OC` (stereo not shown) [GSK1379753], the “%Inh” value is reported as 1% in assay [1]; 0% in [2]; 0% in assay [3]; 27% in assay [4]; 1% in assay [5]; 0% in [6]. The “%Inh” value was determined as 0% in assay [7], 0% in assay [8], 21% in assay [9] and 19% in assay [10].
In the case of `Nc1n[nH]c2cnc(-c3ccccc3)cc12` [SB-642124], the “%Inh” value in assay [1] was found to be 22%; in [2] it was 27%; in assay [3], 58%; in assay [4], 100%; in assay [5], 0%; in [6], 25%. Also, the “%Inh” value in assay [7] came to 0%; in assay [8], 39%; in assay [9], 0%; in assay [10], 38%.
With `CN(C)S(=O)(=O)c1cc(-c2ccc3nccc(-c4cccc(S(N)(=O)=O)c4)c3c2)cnc1N` [GSK1669921], the “%Inh” value amounted to 0% in assay [1]; 0% in assay [2]; 0% in assay [3]; 26% in assay [4]; 0% in assay [5]; 0% in [6]. For the same compound, the “%Inh” value in assay [7] is 0%; in assay [8], 13%; in assay [9], 42%; in assay [10], 9%.
For the compound `COc1cc2c(cc1OCCN1CCNCC1)ncc1c3ccc(C#N)cc3[nH]c21`, the “%Inh” value is 2% in assay [1]; 20% in assay [2]; 0% in assay [3]; 1% in assay [4]; 5% in assay [5]; 25% in assay [6]. The “%Inh” value worked out at 0% in assay [7], 76% in [8], 4% in [9] and 0% in assay [10].
Take `Cc1occc1-c1ncc(OC[C@@H](N)Cc2c[nH]c3ccccc23)cc1-c1ccc2[nH]nc(C)c2c1.O=C(O)C(F)(F)F` [GSK682037]: the “%Inh” value in assay [1] was determined as 19%; in assay [2], 0%; in assay [3] it was 0%; in [4] it was 18%; in assay [5] it was 0%; in assay [6], 0%. Besides, the “%Inh” value is 0% in [7], 97.2% in assay [8], 15% in assay [9] and 0% in assay [10].
On to `Cc1cccc(NC(=O)Nc2ccc(Oc3ncnc4ccn(C)c34)cc2)c1`, for which the “%Inh” value in assay [1] worked out at 0%; in assay [2] it was 0%; in assay [3], 0%; in assay [4] it was 59%; in assay [5], 2%; in assay [6], 0%. The “%Inh” value in assay [7] is given as 0%; in assay [8] it was 8%; in assay [9], 0%; in [10], 5%.
Turning to `CC(=O)Nc1nc2cnc(Nc3cc(NC(=O)c4cccc(C5(C#N)CC5)c4Cl)ccc3C)nc2s1`, the “%Inh” value in [1] came out at 0%; in assay [2], 4%; in [3], 0%; in [4], 7%; in assay [5], 8%; in assay [6] it was 14%. The “%Inh” value in [7] is reported as 0%; in [8], 16%; in [9], 88%; in [10] it was 0%.
Consider `Oc1cc(Nc2ccnc3cc(I)ccc23)ccc1F` [GW552771], for which the “%Inh” value in assay [1] came to 13%; in [2], 62%; in assay [3] it was 99.9%; in assay [4] it was 0%; in [5], 0%; in assay [6], 10%. Moreover, the “%Inh” value in assay [7] came to 0%; in assay [8] it was 47%; in assay [9], 4%; in assay [10] it was 2%.
For the compound `Cn1cc(-c2ccc3c(c2)CCN3C(=O)Cc2cccc(F)c2)c2c(N)ncnc21` [GSK2603358], the “%Inh” value in assay [1] is 39%; in assay [2], 0%; in assay [3], 0%; in assay [4], 89%; in [5], 48%; in assay [6], 0%. In addition, the “%Inh” value in [7] turned out to be 0%; in assay [8], 0%; in [9], 0%; in [10] it was 3%.
With `Cl.Cl.NCC(NCc1ccc(-c2ccnc3[nH]ccc23)s1)c1ccccc1` (stereo not shown) [GSK1321565], the “%Inh” value in assay [1] is 18%; in assay [2] it was 15%; in [3] it was 0%; in [4], 9%; in assay [5] it was 0%; in assay [6], 0%. Besides, the “%Inh” value in assay [7], in assay [8], in [9] and in assay [10] was 0% throughout.
As for `COC(=O)Nc1nc2ccc(Oc3ccc(NC(=O)Nc4cc(C(F)(F)F)ccc4F)cc3)cc2n1C.Cl` [GW692089], the “%Inh” value was 0% in [1]; 7% in assay [2]; 0% in assay [3]; 97% in assay [4]; 97.3% in assay [5]; 0% in assay [6]. For the same compound, the “%Inh” value in assay [7] stood at 33%; in assay [8], 10%; in assay [9] it was 0%; in [10], 0%.
